FLuc modulator – inhibits or activates purified firefly luciferase, miR-21 counter-screen. P08659. purified FLuc, Km substrates, luminescence inhibition. Potency, µM (top dose mostly 57.5 µM), hits mostly inhibitors. 360,000 compounds, 6.9% hits. AID 588342; also: nearly all actives have a fitted effect of over 55% in size
Target sequence (P08659 whole entry, looked up): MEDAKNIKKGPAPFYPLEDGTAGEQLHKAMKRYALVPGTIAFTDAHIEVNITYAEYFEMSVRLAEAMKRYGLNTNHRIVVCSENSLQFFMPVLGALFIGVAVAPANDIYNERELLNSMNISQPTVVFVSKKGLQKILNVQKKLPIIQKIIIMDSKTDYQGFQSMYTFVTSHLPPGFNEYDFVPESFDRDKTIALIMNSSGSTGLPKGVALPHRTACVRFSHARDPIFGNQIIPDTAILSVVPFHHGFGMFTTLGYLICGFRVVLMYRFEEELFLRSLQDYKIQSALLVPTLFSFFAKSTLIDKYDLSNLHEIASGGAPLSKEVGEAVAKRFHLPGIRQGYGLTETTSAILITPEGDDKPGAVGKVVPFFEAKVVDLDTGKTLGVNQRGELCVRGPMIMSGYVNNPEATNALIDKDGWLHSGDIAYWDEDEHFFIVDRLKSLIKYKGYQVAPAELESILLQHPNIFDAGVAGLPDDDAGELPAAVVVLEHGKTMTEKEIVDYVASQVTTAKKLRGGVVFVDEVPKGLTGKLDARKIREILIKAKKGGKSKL
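Purified P. pyralis luciferase (10nM final) with 10uM D-luciferin and 10uM ATP (Km levels) in 50mM Tris acetate pH 7.5, 10mM Mg acetate, 0.01% Tween-20, 0.05% BSA; qHTS 6-point titration, ~60 µM downward; luminescence read.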
NPC1 prom act – activators of NPC1 promoter; Huh7 NPC1 promoter luciferase reporter, 24 h; Potency, µM (titrated, usually from 9.22 µM), hits mostly activators; 320,000 compounds, 2.4% hits; AID 485313; also: nearly all actives have a fitted effect of over 60% in size
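Huh7 reporter cells (NPC1 promoter driving luciferase) are dosed with compound for 24 h at 37 °C, 5% CO2; luciferase detection reagent is then added and luminescence measured after 10 min at ambient temperature.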
p53 reactivation – re-activators of mutant p53 | H1299 p53-A138V BP100-luciferase reporter, luminescence, 24 h | Potency, µM (doses to about 92.2 µM), most hits filed as activators | 320,000 compounds, 0.063% hits; also: nearly all actives have a fitted effect of over 45% in size
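H1299 (p53-null), stable ts p53-A138V + BP100-Luc; 1000 cells/well, Opti-MEM/10% FBS; cpd 4 pt, 1:5; 24 h, 37 deg C, 5% CO2; detection reagent 10 min RT; luminescence.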
SMN2 splice enh – enhancers of SMN2 splice variant expression; 210,000 compounds, 2.8% hits; AID 1458; HEK293 SMN2-luciferase splicing reporter, luminescence, 30-36 h; Potency, µM (highest dose often 46.1 µM), usual class: activators; also: nearly all actives have a fitted effect of over 55% in size
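qHTS luciferase splicing reporter: luminescence rises when SMN2 exon 7 is included in transfected HEK293 cells. Compound exposure lasted 30-36 h at 37C, with 4.5 mM final sodium butyrate as control, followed by a ONE-Glo read.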
ELG1 genotoxic – induces genotoxicity in HEK293T cells with luciferase-tagged ELG1; 330,000 compounds, 1.3% hits; HEK293T ELG1-luciferase reporter, luminescence, 16 h; Potency, µM (doses to about 46 µM), actives largely listed as activators; also: nearly all actives have a fitted effect of over 60% in size
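HEK293T cells expressing luciferase-tagged ELG1 were treated with compound or DMSO for 16 hr at 37°C. Luciferase activity was then read after 30 min with ONE-Glo at room temperature; rising signal flags genetic stress.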
Rab9 promoter act – Rab9 promoter activation | Huh7 Rab9 promoter-luciferase reporter, luminescence, 24 h | Potency, µM (series often up to 9.22 µM), most hits filed as activators | 320,000 compounds, 2.8% hits | AID 485297; also: nearly all actives have a fitted effect of over 60% in size
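Huh7 cells stably carrying Rab9 promoter–luciferase reporter, plated 1500 cells/well, compound added after 2 h and incubated 24 h at 37 °C; luciferase luminescence then read after 10 min with detection reagent.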
Large screens that a line does not name were inactive. This is a sample that favours compounds with a hit; in the whole collection about 7.4% have one here. Calls follow the shape of the dose curve; as a rule, active = well fitted curve in the direction sought with a large enough effect; inconclusive = small, poorly fitted or top-dose-only effect, or another doubt; inactive = no such curve, though single readings can be large; an effect the other way counts as inactive or inconclusive.

COc1ccc(-n2nnc(C(=O)Nc3ccccc3F)c2N)cc1	FLuc modulator 2.39µM, SMN2 splice enh 7.08µM (no result: NPC1 prom act, p53 reactivation, ELG1 genotoxic, Rab9 promoter act)
Cc1ccccc1NC(=O)c1ccc(NC(=O)c2ccco2)cc1	FLuc modulator inconclusive, ELG1 genotoxic inconclusive
Cc1ccc(NC(=O)CCCn2nc(C)c3sc4ccccc4c3c2=O)c(Cl)c1	FLuc modulator 6µM (no result: NPC1 prom act, p53 reactivation, SMN2 splice enh, ELG1 genotoxic, Rab9 promoter act)
O=[N+]([O-])c1cccc(C2CC(c3ccccc3)=NN2c2ccccc2)c1 (centres undefined)	FLuc modulator inconclusive (no result: p53 reactivation, SMN2 splice enh)
Cc1ccc2nc(-c3ccc(NC(=O)c4ccco4)cc3)[nH]c2c1	FLuc modulator 3µM, NPC1 prom act 1.6µM, p53 reactivation inconclusive, SMN2 splice enh 7.9µM, ELG1 genotoxic 2.1µM, Rab9 promoter act 3.5µM
CCCCNC(=O)N1CCN(c2ccnc3cc(Cl)ccc23)CC1	none (no result: SMN2 splice enh)
Cc1cccc(C(=O)O/N=C(\N)CS(=O)(=O)c2ccccc2)c1	none (no result: SMN2 splice enh)
O=c1[nH]c(-c2ccc(O)cc2)nc2scc(-c3cccs3)c12	FLuc modulator 11µM, NPC1 prom act 2.8µM, ELG1 genotoxic inconclusive, Rab9 promoter act 2µM (no result: SMN2 splice enh)
O=C(CNCc1ccccn1)Nc1ccc([N+](=O)[O-])cc1C(=O)Nc1ccccc1F	none (no result: SMN2 splice enh)
COC(=O)c1ccccc1NC(=O)Nc1cc(C(C)(C)C)on1	NPC1 prom act 2µM, p53 reactivation inconclusive, ELG1 genotoxic 16.4µM, Rab9 promoter act 0.891µM (no result: SMN2 splice enh)
CC(=O)c1ccc(NC(=O)CSc2nnc(NC(=O)c3ccco3)s2)cc1	FLuc modulator 2.4µM, NPC1 prom act inconclusive, p53 reactivation inconclusive, ELG1 genotoxic inconclusive, Rab9 promoter act inconclusive (no result: SMN2 splice enh)
COc1ccc2c(c1)CCc1sc(NC(=O)c3ccc(C)cc3)nc1-2	FLuc modulator 8.5µM
N#Cc1c(/N=C/c2cccnc2)sc2c1CCCC2	FLuc modulator 2.7µM (no result: SMN2 splice enh)
O=C(NC(=S)Nc1ccc(N2CCOCC2)cc1)c1ccc2c(c1)OCCO2	FLuc modulator inconclusive, p53 reactivation inconclusive
Cc1cccc(C)c1Nc1nn2c(=O)c3cc4c(cc3nc2s1)OCO4	none (no result: NPC1 prom act, p53 reactivation, ELG1 genotoxic, Rab9 promoter act)
CC1=C(C(N)=O)C(c2ccc(C)cc2)n2nc(SCc3ccccc3)nc2N1 (centres undefined)	none (no result: NPC1 prom act, p53 reactivation, ELG1 genotoxic, Rab9 promoter act)
CC(C)N(Cc1ccccc1)C(=O)c1cc2ccc3cccnc3c2[nH]1	FLuc modulator 19µM (no result: NPC1 prom act, p53 reactivation, SMN2 splice enh, ELG1 genotoxic, Rab9 promoter act)
CCN(CC)c1ccc(/C=N/Nc2cccc(C)c2)c(O)c1	FLuc modulator inconclusive, SMN2 splice enh inconclusive
O=C1NC(c2ccc(Br)cc2)Nc2sc3c(c21)CCC3 (centres undefined)	FLuc modulator inconclusive, NPC1 prom act inconclusive, Rab9 promoter act inconclusive
COc1ccc(N2C(=O)c3ccccc3NC2c2ccc(OC)c(Cn3nnc4ccccc43)c2)cc1 (centres undefined)	NPC1 prom act inconclusive, p53 reactivation inconclusive, SMN2 splice enh 14µM, Rab9 promoter act inconclusive
O=C1C(c2cc(=O)c3ccccc3[nH]2)=C(O)c2ccccc21	FLuc modulator 0.76µM, NPC1 prom act 1.6µM, p53 reactivation inconclusive, SMN2 splice enh 1µM, ELG1 genotoxic 8.2µM, Rab9 promoter act 2.2µM
c1ccc(-c2cc3c(nn2)CCc2nonc2-3)cc1	none
N#Cc1c(/N=C/c2cccs2)sc2c1CCCCC2	FLuc modulator 0.38µM, NPC1 prom act 3.5µM, p53 reactivation inconclusive, ELG1 genotoxic 0.52µM, Rab9 promoter act 2µM
Cc1csc(NC(=O)c2ccc(N3CCCC3=O)cc2)n1	FLuc modulator 1.9µM, NPC1 prom act inconclusive, SMN2 splice enh 0.562µM, ELG1 genotoxic 0.651µM, Rab9 promoter act 0.316µM
CCc1nnc(NC(=O)CSc2n[nH]c(-c3ccccc3O)n2)s1	FLuc modulator 17µM (no result: SMN2 splice enh)
CN(C)S(=O)(=O)NCCNc1ccc(C(F)(F)F)cc1[N+](=O)[O-]	FLuc modulator 19µM
CC1CCC2(CC1)NC(=O)N(CC(=O)NCCc1ccc(F)cc1)C2=O (centres undefined)	none (no result: SMN2 splice enh)
Cc1noc(C)c1-c1ccc2ncnc(NC3CC3)c2c1	SMN2 splice enh 7.9µM (no result: FLuc modulator, NPC1 prom act, p53 reactivation, ELG1 genotoxic, Rab9 promoter act)
Cc1ccccc1Nc1nc(N)nc(CSc2nnnn2C)n1	FLuc modulator inconclusive, NPC1 prom act 3.5µM, SMN2 splice enh 13µM, ELG1 genotoxic inconclusive, Rab9 promoter act 2.5µM
Cn1cnc2cc(NCc3ccc(Cl)cc3)ccc21	FLuc modulator 17µM, NPC1 prom act 2.5µM, ELG1 genotoxic inconclusive, Rab9 promoter act 0.89µM (no result: SMN2 splice enh)
CCCN1CCN(c2ncnc3sc(C(=O)Nc4ccc(OC(F)(F)F)cc4)c(C)c23)CC1	none (no result: NPC1 prom act, p53 reactivation, SMN2 splice enh, ELG1 genotoxic, Rab9 promoter act)
